High-throughput results as filed in PubChem.
This is a sample that favours compounds with a hit; in the whole collection about 5.7% have one here.
hgDAF12 agonist = H. glycines DAF-12 receptor agonists, primary screen, cell-based, luminescence, HEK293, GAL4 fusion, UAS-luciferase; Nuclear hormone receptor DAF-12 (Heterodera glycines), GAL4 fusion; HEK293 GAL4-hgDAF12 UAS-luciferase reporter, agonist luminescence; normalized to butyrate control; activation, % at 6.8 µM; 370,000 tested, 1.8% active; AID 687014, 2013;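 active = activation above a cutoff set at the mean of all screened compounds plus 3 SD, cut at about 10% in these data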
DAX1 inh-1 = DAX1 (NR0B1) inhibitors on StAR promoter, primary screen, cell-based, luminescence, SF-1 (NR5A1), full-length DAX-1. HEK293T StAR-luciferase reporter, SF-1/DAX-1 repression relief. inhibition, % at 6.8 µM. 370,000 tested, 1.1% active;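 active = inhibition above the mean over all tested compounds plus 3 SD, cut at about 3.6% in these data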;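 also: higher inhibition means more luminescence from relief of DAX-1 repression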
ssDAF12 agonist = S. stercoralis DAF-12 nuclear receptor activators, primary screen, cell-based, luminescence, HEK293, GRIP1 co-expression, lit1-tk-luc. activation, % at 6.8 µM. 370,000 tested, 1% active. HEK293 ssDAF-12/GRIP1 lit1-tk-luc reporter; % of 3 µM dafachronic acid response. AID 652126, 2013;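 active = activation above the mean over all tested compounds plus 3 SD, cut at about 0.9% in these data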
hcDAF-12 act = H. contortus DAF-12 nuclear receptor activators, primary screen, cell-based, luminescence, HEK293, lit1-tk-luc reporter. HEK293 hcDAF-12 lit1-tk-luc reporter; 0% DMSO, 100% Δ7-dafachronic acid. activation, % at 6.8 µM. 370,000 tested, 1.4% active. AID 652067, 2013;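 active = activation above the mean of all tested compounds plus 3 SD, cut at about 5.5% in these data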
DAX1 inh-2 = DAX1 (NR0B1) inhibitors, primary screen, cell-based, HEK293, Gal4-DAX1, luciferase luminescence; Nuclear receptor subfamily 0 group B member 1 (Homo sapiens), P51843; HEK293 Gal4-DAX1 luciferase reporter; inhibition, % at 6.75 µM; 340,000 tested, 0.99% active;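 active = inhibition above the mean over all tested compounds plus 3 SD, cut at about 4.2% in these data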;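 also: inhibition shows as a rise in luminescence from relieved DAX1 repression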
AHR activator = AHR activators, primary screen, cell-based, luminescence, luciferase reporter, human; Aryl hydrocarbon receptor (Homo sapiens), P35869; AHR-responsive luciferase reporter cells; activation, % at 5 µM; 320,000 tested, 2.5% active; AID 2796, 2010; in the data active = activation above about 47%
Of the large screens only hits and unclear results are named; the others gave an inactive call.

CCOC(=O)/C(C#N)=C/C=C1/C=CC=CN1C	DAX1 inh-2 5.7
O=C(Nc1ccc2cn[nH]c2c1)c1ccc(Cl)c(S(=O)(=O)N2CCOCC2)c1	hcDAF-12 act 6.5
N#Cc1cccnc1Nc1ccc(Cl)cc1	AHR activator 55
Cc1cccc(C(=O)N[C@H](C(=O)NCCc2ccc(S(N)(=O)=O)cc2)C(C)C)c1	none
CCCSC1=N/C(=C\C=C\c2ccco2)C(=O)S1	none
Cc1ccc(NC(=O)C2CC(=O)Nc3nncn32)cc1 (configuration not stated)	ssDAF12 agonist 8.3
CCOC(=O)c1cccc(NC(=O)c2ccc(N(C)C)cc2)c1	hgDAF12 agonist 11
N#Cc1ccccc1CSc1nc2ncc(Br)cc2[nH]1	none
Cc1ccc(C2=NCCn3c2c2ccc([N+](=O)[O-])cc2[n+]3[O-])cc1	none
CN=c1sc2ccccc2n1CC(O)c1ccccc1 (configuration not stated)	AHR activator 63
CC(=O)N1CCC(C(=O)NC2CCCc3c2cnn3-c2cc(F)cc(F)c2)CC1 (configuration not stated)	none
Cn1ncc(N=Cc2ccc([N+](=O)[O-])cc2)c1C(=O)Nc1ccccc1	none
COc1ccc(/C=N/Nc2ncc(-c3ccccc3)cn2)c(OC)c1	none
CCCC(=O)OC[C@H]1CN(C2CCCC2)S(=O)(=O)c2c(Oc3ccccc3)cccc2O1	none (no result: DAX1 inh-2, AHR activator)
CCOC(=O)NC(=S)Nc1cccc(C)n1	none (no result: AHR activator)
Cc1cc(C)n2cc(CSc3nc4ccccc4s3)nc2n1	hcDAF-12 act 5.7
Cn1c(=O)c2nc(-c3ccccc3)c(-c3ccccc3)nc2n(C)c1=O	DAX1 inh-2 4.5
Cc1ccc2c(C(=O)CSc3ccccc3)c(C)[nH]c2c1	AHR activator 57.7
CC(=C/C(=O)O)/C=C/c1ccc([N+](=O)[O-])cc1	none
COc1ccccc1NC(=O)NCc1nc(-c2ccc(C(F)(F)F)cc2)no1	none (no result: DAX1 inh-2)
CCOc1ccc(/C=C2\SC(=S)N(N3C(=O)C4CC4C3=O)C2=O)cc1 (configuration not stated)	hcDAF-12 act 5.7
Cc1c(OCC(=O)C(C)(C)C)ccc2c(-c3ccccc3)cc(=O)oc12	none
C=CCn1cccc(C(=O)Nc2ccc(SC)cc2)c1=O	AHR activator 64.7
Cc1ccc(NC(=O)c2sc3nc4c(c(-c5ccco5)c3c2N)CCC4)cc1	AHR activator 60.3
COc1cc(OC)c(OC)cc1/C=C1\Oc2cc(OCC(=O)N3Cc4ccccc4C[C@H]3C(=O)O)ccc2C1=O	DAX1 inh-2 4.5 (no result: hgDAF12 agonist, DAX1 inh-1, ssDAF12 agonist, hcDAF-12 act)
CCOc1ccc(C(=O)N2CCCC2)cc1	none
Fc1ccc(Cn2cccc2C2=NC(c3ccccc3)CO2)cc1 (configuration not stated)	none
COCCn1c(SCC(=O)Nc2ccccc2C)nc2c(oc3ccccc32)c1=O	none
COc1ccc(CNC(=O)c2cc(C)nn2-c2ccccc2)cc1	DAX1 inh-2 6.7
CCCCn1c(O)c(/C=C2\C=Nc3ccccc32)c(=O)[nH]c1=O	hcDAF-12 act 6.0
Cc1nccc(-c2ccc3c(c2)OCO3)n1	AHR activator 57.8
Cn1c(SCc2ccccc2)nnc1-c1ccc(O)cc1	ssDAF12 agonist 0.9
Cc1noc(C)c1COc1ccc(C(=O)Nc2ncccc2O)cc1	hgDAF12 agonist 10.7
c1ccc(OCCNc2ccn3nc(-c4ccccc4)cc3n2)cc1	none (no result: DAX1 inh-2, AHR activator)
CC(C)c1nc(C(N)=O)c2[nH]c(=O)n(-c3ccc(F)cc3)c2n1	none
COc1cc(NC(=O)c2cc3sccc3n2C)cc(OC)c1	hcDAF-12 act 6.0
COc1ccc(C2Nc3ccccc3C(=O)N2NC(C)=O)cc1OC (configuration not stated)	none
Cc1ccc(C(=O)Nc2cnc3ccccc3c2)cc1	none
COc1ccccc1-c1nc2c3ccccc3nc(=S)n2[nH]1	AHR activator 68
C[C@@H]1CN([C@@H](C)CO)C(=O)CCCn2cc(nn2)CO[C@H]1CN(C)C(=O)C1CC1	none (no result: DAX1 inh-2, AHR activator)
CN1CCc2c(sc(/N=C/c3cccs3)c2C(N)=O)C1	AHR activator 70 (no result: hgDAF12 agonist, DAX1 inh-1, ssDAF12 agonist, hcDAF-12 act)
CC(=O)N1CCN2C(=O)C1CCCC(=O)c1cc(C3CCCCC3)ccc12 (configuration not stated)	DAX1 inh-2 4.3
CC(OC(=O)CCC(=O)c1cccs1)C(=O)NC1CCCCC1C (configuration not stated)	none
CN1CCc2c(sc(/N=C/c3ccco3)c2C(N)=O)C1	none
Clc1ccc(OCCn2ccnc2)c(Br)c1	none
COCCn1c(SCC(=O)Nc2cccc(F)c2)nc2c([nH]c3ccccc32)c1=O	AHR activator 65.2
O=C(c1ccccc1)C12COc3ccccc3C1ON=C2c1ccccc1 (configuration not stated)	none (no result: DAX1 inh-2, AHR activator)
COc1ccc(C2=CN3CCCCC3CC2=O)cc1OC (configuration not stated)	none
O=C(c1ccc2oc(CCCc3ccccc3)nc2c1)N1CCCCC1CO (configuration not stated)	DAX1 inh-1 3.8 (no result: AHR activator)
CC(CN1CCN(C/C=C/c2ccccc2)CC1)c1ccccc1 (configuration not stated)	none
COc1cccc(NC(=O)CN(C)C(=O)c2cc3c(s2)CCCCC3)c1	none
C[C@@H]1CCCCO[C@@H](CN(C)C(=O)C2CCCCC2)[C@@H](C)CN([C@H](C)CO)C(=O)c2cc(NC(=O)NC3CCCCC3)ccc2O1	none (no result: AHR activator)
CCN(CC)CCn1c(NS(=O)(=O)c2ccc(Cl)cc2)nc2ccccc21	none
CCn1c(NCc2ccc3c(c2)OCO3)nc2ccccc21	AHR activator 68.7
CCC(C(=O)OC)n1cnc2c(nnn2-c2ccc(C)cc2)c1=O (configuration not stated)	none
CCOC(=O)C1(C(=O)OCC)COC(=O)C1CN1Cc2cc3ccccc3nc2C1 (configuration not stated)	ssDAF12 agonist 1.0 (no result: AHR activator)
O=C(NC(=S)Nc1ccc(N2CCCCC2)cc1)c1cccs1	hgDAF12 agonist 12
